# What was measured:
# Assay in all cases: DAPPL (digital affinity profiling via proximity ligation, sequencing); 10 mM Tris-HCl pH 7.5, 50 mM NaCl, 1 mM DTT, 4% glycerol, room temperature, 30 min; GST-TFs on glutathione beads, 16-mer random dsDNA library, 0.1% formaldehyde crosslink after washing; high values mean tight binding
# Details in all cases: protein: recombinant; tags: N-terminal GST; dsDNA, one strand shown
# FLI1 = molecular target: T1, FLI1 (Homo sapiens, UniProt Q01543 1-452)
# T1 sequence: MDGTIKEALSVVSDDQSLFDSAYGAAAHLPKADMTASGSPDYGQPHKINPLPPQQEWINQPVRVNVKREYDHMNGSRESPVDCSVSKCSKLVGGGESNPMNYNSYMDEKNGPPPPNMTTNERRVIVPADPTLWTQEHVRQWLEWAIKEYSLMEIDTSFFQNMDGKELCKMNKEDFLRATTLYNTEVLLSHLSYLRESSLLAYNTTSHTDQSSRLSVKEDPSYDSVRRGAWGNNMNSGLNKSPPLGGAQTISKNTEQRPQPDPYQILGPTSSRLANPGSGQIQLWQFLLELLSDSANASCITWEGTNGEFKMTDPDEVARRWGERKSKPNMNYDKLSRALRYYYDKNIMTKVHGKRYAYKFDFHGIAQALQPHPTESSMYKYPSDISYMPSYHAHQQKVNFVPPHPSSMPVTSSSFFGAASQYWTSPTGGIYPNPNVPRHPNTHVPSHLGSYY
# Method in brief: (§1)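 Human transcription factors fused to GST were expressed in yeast, captured on glutathione beads, given DNA barcodes and pooled with a GST-only negative control. Pools were incubated with 200 nmole of a 16-mer random double-stranded DNA library in Tris/NaCl/DTT/glycerol buffer at room temperature for 30 min. They were then washed, crosslinked with 0.1% formaldehyde, proximity-ligated (BsaI/T4 ligase, 1 h, 37 °C), PCR-amplified and sequenced on an Illumina NextSeq500. Binding signal is each 6-mer's read frequency for a factor divided by its frequency for the GST control.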
# ELK1 = molecular target: T2, ELK1 (Homo sapiens, UniProt P19419 1-428)
# T2 sequence: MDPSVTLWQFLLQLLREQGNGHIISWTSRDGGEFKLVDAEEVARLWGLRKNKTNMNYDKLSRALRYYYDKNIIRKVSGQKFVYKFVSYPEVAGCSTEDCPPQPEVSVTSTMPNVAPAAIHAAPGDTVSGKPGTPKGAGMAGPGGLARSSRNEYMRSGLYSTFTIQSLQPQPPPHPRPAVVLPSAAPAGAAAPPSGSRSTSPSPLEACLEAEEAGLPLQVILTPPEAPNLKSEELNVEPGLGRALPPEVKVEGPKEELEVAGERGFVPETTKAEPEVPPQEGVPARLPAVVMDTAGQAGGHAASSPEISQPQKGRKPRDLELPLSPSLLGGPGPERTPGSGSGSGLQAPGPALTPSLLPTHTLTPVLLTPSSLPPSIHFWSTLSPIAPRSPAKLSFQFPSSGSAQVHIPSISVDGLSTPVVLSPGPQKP
# Method in brief: as §1
# GABPA = molecular target: T3, GABPA (Homo sapiens, UniProt Q06546 1-454)
# T3 sequence: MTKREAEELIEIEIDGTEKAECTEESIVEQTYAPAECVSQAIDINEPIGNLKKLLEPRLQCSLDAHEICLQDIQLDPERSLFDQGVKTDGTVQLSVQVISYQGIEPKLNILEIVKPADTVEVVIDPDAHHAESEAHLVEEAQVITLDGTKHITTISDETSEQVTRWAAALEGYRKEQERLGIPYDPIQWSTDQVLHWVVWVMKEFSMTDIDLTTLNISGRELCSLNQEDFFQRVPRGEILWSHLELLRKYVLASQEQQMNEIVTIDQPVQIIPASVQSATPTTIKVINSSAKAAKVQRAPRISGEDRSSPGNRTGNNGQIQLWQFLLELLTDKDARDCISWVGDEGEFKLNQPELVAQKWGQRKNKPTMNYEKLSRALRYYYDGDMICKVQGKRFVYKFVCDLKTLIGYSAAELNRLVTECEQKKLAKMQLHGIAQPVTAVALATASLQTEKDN
# Method in brief: as §1
# ELF1 = ELF1 (Homo sapiens, UniProt P32519 1-619)
# Sequence of ELF1 (P32519 whole entry): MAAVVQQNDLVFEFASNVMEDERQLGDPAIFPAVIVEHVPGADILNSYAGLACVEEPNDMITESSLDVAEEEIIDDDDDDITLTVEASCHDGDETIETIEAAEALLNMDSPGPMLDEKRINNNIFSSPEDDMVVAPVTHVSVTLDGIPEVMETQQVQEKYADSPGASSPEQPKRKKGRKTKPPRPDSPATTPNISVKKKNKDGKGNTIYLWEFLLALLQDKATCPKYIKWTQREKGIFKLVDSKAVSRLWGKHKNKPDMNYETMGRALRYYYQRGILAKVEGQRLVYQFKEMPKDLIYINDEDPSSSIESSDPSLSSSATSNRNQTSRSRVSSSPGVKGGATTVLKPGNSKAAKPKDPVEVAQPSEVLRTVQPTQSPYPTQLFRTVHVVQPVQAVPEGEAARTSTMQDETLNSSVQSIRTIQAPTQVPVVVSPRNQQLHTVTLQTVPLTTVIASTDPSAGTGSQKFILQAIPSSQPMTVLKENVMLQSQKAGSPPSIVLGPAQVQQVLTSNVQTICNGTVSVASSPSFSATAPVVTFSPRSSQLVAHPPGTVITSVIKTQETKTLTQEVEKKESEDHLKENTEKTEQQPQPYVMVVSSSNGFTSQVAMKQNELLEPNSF
# Method in brief: as §1
# EHF = molecular target: T4, EHF (Homo sapiens, UniProt Q9NZC4 1-300)
# T4 sequence: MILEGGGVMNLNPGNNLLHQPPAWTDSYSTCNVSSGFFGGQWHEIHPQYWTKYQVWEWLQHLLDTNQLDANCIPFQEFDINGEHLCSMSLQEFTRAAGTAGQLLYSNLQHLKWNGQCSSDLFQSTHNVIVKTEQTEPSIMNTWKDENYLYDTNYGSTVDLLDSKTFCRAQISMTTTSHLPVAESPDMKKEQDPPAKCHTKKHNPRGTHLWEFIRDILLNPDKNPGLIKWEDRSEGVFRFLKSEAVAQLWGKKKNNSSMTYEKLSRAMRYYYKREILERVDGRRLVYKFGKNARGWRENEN
# Method in brief: as §1
# ELK3 = molecular target: T5, ELK3 (Homo sapiens, UniProt P41970 1-407)
# T5 sequence: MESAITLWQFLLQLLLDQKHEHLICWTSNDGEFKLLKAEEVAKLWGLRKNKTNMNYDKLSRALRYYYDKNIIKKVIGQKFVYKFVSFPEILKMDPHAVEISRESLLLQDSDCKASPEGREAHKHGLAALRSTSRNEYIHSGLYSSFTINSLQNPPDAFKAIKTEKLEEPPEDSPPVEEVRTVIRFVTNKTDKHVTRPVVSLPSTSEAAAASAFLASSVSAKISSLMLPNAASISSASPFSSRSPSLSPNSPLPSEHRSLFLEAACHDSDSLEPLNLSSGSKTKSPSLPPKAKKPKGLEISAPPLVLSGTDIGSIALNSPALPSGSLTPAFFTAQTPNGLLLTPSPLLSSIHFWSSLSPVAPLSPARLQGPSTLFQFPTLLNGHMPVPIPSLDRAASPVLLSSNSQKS
# Method in brief: as §1
# SPIC = molecular target: T6, SPIC (Homo sapiens, UniProt Q8N5J4 1-248)
# T6 sequence: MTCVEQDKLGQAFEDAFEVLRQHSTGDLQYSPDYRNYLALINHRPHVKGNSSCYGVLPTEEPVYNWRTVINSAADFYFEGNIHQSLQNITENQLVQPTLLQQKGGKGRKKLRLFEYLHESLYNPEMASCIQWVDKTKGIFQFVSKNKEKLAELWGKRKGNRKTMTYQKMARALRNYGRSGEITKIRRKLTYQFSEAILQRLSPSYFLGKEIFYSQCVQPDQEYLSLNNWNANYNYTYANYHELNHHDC
# Method in brief: as §1
# ELF4 = ELF4 (Homo sapiens, UniProt Q99607 1-663)
# Sequence of ELF4 (Q99607 whole entry): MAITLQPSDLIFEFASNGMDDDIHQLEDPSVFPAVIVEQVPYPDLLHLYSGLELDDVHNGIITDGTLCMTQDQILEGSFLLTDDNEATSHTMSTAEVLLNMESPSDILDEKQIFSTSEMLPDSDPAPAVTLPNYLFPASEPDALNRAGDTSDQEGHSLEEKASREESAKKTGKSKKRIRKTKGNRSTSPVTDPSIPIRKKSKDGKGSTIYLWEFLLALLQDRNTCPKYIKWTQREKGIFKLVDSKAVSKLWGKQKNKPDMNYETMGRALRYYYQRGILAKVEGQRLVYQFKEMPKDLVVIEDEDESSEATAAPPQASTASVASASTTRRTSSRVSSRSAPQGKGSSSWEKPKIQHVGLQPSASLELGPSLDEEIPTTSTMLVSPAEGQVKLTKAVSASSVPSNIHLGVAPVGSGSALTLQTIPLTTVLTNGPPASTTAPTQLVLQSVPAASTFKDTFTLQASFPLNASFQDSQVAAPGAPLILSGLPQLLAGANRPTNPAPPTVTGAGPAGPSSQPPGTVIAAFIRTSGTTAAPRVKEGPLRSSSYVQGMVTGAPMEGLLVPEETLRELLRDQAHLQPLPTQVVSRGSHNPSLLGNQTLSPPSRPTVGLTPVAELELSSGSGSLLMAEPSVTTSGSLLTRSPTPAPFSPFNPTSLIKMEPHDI
# Method in brief: as §1
# ELK4 = molecular target: T7, ELK4 (Homo sapiens, UniProt P28324-2 1-405)
# T7 sequence: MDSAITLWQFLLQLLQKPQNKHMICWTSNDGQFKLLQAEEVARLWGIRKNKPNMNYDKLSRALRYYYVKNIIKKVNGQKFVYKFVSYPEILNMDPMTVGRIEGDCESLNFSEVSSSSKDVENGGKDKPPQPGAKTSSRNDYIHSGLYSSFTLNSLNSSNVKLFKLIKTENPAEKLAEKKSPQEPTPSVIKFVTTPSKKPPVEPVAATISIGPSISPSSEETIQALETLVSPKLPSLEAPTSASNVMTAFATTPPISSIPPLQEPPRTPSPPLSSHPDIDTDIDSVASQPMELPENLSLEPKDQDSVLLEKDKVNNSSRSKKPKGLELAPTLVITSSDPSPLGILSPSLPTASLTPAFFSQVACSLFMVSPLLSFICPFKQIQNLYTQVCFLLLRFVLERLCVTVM
# Method in brief: as §1
# ETV2 = molecular target: T8, ETV2 (Homo sapiens, UniProt O00321 1-342)
# T8 sequence: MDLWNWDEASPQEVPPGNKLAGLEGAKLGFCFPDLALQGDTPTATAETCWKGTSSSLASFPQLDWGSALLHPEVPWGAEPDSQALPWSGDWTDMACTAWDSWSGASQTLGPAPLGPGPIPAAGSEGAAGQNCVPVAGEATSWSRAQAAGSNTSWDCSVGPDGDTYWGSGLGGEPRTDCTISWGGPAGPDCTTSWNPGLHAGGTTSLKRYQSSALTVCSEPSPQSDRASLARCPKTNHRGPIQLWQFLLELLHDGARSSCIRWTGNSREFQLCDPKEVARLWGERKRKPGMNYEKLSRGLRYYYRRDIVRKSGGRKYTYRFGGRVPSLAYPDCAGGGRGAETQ
# Method in brief: as §1
# ELF3 = molecular target: T9, ELF3 (Homo sapiens, UniProt P78545 1-371)
# T9 sequence: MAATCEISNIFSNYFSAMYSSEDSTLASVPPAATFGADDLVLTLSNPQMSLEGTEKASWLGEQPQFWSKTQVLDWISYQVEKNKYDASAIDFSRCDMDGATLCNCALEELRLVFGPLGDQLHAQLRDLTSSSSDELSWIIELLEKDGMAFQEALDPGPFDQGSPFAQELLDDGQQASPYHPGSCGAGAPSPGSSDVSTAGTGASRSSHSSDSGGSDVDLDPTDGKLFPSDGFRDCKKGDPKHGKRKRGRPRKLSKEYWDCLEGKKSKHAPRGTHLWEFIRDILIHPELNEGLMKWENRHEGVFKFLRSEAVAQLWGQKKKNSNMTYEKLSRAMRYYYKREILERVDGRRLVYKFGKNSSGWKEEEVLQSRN
# Method in brief: as §1
# ETV3L = molecular target: T10, ETV3L (Homo sapiens, UniProt Q6ZN32 1-361)
# T10 sequence: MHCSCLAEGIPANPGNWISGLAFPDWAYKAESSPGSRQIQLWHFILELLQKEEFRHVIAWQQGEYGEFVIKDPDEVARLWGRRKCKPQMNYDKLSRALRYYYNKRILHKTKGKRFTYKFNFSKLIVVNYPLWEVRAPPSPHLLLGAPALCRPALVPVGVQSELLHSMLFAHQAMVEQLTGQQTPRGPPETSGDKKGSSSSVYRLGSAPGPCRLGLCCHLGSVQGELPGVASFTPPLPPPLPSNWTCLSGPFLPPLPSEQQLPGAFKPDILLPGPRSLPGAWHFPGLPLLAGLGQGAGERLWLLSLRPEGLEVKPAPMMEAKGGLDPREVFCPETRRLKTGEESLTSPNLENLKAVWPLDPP
# Method in brief: as §1
# ETS2 = molecular target: T11, ETS2 (Homo sapiens, UniProt P15036 1-469)
# T11 sequence: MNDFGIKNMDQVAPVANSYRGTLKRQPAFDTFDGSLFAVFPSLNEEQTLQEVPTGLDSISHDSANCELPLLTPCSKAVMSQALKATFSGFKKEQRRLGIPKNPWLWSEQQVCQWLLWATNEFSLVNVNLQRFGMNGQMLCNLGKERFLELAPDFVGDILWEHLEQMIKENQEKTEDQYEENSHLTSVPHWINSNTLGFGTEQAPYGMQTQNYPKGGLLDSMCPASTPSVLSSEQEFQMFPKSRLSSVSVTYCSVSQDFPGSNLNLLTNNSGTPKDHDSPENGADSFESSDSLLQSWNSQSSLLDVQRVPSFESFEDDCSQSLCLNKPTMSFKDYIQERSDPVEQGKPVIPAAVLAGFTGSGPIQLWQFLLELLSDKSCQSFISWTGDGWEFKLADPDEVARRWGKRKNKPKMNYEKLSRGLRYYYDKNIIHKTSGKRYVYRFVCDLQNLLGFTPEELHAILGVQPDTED
# Method in brief: as §1
# ETV7 = molecular target: T12, ETV7 (Homo sapiens, UniProt Q9Y603 1-341)
# T12 sequence: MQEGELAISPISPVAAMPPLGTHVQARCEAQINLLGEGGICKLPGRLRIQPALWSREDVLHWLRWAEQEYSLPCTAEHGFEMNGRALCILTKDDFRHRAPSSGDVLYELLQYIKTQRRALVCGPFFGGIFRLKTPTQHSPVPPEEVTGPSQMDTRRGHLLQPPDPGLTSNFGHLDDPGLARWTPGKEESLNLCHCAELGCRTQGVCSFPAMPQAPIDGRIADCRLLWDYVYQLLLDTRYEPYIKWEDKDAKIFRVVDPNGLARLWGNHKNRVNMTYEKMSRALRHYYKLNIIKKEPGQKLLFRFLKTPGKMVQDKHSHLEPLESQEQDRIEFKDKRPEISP
# Method in brief: as §1
# ETV3 = molecular target: T13, ETV3 (Homo sapiens, UniProt P41162-2 1-143)
# T13 sequence: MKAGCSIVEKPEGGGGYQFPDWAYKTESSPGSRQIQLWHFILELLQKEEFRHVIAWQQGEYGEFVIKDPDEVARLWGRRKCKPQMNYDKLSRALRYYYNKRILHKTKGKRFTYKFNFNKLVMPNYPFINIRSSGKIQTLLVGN
# Method in brief: as §1
# ETV6 = ETV6 (Homo sapiens, UniProt P41212 1-452)
# Sequence of ETV6 (P41212 whole entry): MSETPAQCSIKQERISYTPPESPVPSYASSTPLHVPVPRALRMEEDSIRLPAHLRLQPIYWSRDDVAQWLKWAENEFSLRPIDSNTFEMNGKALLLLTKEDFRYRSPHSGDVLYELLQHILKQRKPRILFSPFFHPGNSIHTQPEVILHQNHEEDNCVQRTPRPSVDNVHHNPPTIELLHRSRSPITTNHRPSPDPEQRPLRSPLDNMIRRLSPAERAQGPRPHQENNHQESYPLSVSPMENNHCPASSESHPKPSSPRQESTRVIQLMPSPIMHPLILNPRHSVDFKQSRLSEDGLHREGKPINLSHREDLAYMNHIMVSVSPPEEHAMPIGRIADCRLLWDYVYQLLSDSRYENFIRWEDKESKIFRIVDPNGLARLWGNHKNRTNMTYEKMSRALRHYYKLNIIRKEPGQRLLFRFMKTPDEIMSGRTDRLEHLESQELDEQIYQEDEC
# Method in brief: as §1
sequence,measurement,setting,value
ATAAGT,binding signal,FLI1,"1.08 fold enrichment (6-mer frequency, TF over GST control)"
same,binding signal,ELK1,"1.05 fold enrichment (6-mer frequency, TF over GST control)"
same,binding signal,GABPA,"1.07 fold enrichment (6-mer frequency, TF over GST control)"
same,binding signal,ELF1,"1.08 fold enrichment (6-mer frequency, TF over GST control)"
same,binding signal,EHF,"1.04 fold enrichment (6-mer frequency, TF over GST control)"
same,binding signal,ELK3,"1.09 fold enrichment (6-mer frequency, TF over GST control)"
same,binding signal,SPIC,"1.02 fold enrichment (6-mer frequency, TF over GST control)"
same,binding signal,ELF4,"1.1 fold enrichment (6-mer frequency, TF over GST control)"
same,binding signal,ELK4,"1.06 fold enrichment (6-mer frequency, TF over GST control)"
same,binding signal,ETV2,"1.05 fold enrichment (6-mer frequency, TF over GST control)"
same,binding signal,ELF3,"1.09 fold enrichment (6-mer frequency, TF over GST control)"
same,binding signal,ETV3L,"1.05 fold enrichment (6-mer frequency, TF over GST control)"
same,binding signal,ETS2,"1.06 fold enrichment (6-mer frequency, TF over GST control)"
same,binding signal,ETV7,"1.05 fold enrichment (6-mer frequency, TF over GST control)"
same,binding signal,ETV3,"1.03 fold enrichment (6-mer frequency, TF over GST control)"
same,binding signal,ETV6,"1.06 fold enrichment (6-mer frequency, TF over GST control)"
